In experiment [1] the target is T1, Ephrin type-A receptor 3 (Homo sapiens) (UniProt P29320).
T1 sequence (whole entry): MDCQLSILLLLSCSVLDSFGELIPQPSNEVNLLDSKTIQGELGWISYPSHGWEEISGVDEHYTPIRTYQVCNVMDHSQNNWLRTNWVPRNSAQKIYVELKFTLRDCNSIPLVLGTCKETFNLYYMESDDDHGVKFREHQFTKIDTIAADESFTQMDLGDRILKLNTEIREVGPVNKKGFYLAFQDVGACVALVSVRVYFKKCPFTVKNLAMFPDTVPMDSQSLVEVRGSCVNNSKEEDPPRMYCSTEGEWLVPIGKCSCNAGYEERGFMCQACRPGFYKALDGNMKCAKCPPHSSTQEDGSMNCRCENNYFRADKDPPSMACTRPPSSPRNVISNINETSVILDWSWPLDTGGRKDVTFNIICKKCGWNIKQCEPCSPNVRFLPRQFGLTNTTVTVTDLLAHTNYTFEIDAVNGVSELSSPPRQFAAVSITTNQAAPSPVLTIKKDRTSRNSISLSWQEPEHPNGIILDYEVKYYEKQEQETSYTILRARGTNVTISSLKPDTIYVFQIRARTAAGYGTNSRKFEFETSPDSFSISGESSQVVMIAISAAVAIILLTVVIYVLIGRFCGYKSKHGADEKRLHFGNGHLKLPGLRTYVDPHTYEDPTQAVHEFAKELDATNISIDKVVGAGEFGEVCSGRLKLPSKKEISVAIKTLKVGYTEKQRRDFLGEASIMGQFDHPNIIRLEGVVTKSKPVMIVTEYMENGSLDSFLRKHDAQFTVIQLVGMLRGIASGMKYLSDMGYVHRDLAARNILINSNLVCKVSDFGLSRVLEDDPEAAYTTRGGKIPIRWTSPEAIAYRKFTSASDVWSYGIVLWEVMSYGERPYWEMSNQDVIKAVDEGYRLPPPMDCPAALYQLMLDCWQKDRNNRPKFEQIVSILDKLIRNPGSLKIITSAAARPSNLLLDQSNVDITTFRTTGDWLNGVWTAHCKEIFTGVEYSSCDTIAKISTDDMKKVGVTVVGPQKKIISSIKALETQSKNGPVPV
Conditions: at 10 µM; call rule not given here.

In experiment [2] the target is Ephrin type-A receptor 4 (Homo sapiens) (UniProt P54764). Conditions: at 10 µM.
Chain of Ephrin type-A receptor 4 (Homo sapiens) (P54764 whole entry): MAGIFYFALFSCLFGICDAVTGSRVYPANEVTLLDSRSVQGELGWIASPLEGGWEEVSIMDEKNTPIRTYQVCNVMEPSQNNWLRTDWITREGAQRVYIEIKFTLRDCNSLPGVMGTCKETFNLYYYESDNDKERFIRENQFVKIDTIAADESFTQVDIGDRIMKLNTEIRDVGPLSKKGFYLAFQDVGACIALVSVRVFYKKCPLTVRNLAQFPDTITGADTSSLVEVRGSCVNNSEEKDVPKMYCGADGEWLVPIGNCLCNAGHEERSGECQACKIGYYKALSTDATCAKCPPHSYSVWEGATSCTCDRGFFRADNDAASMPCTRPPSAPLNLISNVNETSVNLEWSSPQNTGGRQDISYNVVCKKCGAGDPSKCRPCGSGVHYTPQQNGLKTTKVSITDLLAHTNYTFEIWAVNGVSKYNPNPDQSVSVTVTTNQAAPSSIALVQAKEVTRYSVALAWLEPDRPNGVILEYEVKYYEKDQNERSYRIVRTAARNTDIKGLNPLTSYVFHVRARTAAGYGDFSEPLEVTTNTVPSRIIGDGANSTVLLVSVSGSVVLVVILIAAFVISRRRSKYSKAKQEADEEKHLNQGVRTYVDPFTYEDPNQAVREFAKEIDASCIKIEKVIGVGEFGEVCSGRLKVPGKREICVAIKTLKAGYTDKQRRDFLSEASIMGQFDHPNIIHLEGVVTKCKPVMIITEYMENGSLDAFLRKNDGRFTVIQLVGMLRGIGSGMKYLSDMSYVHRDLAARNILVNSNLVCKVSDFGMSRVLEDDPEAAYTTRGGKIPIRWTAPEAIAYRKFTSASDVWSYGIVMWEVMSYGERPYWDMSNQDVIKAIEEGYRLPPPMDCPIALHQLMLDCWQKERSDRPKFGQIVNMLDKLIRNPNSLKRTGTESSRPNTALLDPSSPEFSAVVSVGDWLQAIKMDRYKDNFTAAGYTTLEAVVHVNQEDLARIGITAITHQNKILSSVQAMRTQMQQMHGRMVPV
Experiment [3] has as its target Ephrin type-A receptor 5 (Homo sapiens) (UniProt P54756). Conditions: at 1 µM.
Experiment [4] shares this target. Conditions: at 10 µM.
Experiment [5] deals with Ephrin type-A receptor 7 (Homo sapiens) (UniProt Q15375). To be noted: at 1 µM.
Chain of Ephrin type-A receptor 7 (Homo sapiens) (Q15375 28-998 limits assumed): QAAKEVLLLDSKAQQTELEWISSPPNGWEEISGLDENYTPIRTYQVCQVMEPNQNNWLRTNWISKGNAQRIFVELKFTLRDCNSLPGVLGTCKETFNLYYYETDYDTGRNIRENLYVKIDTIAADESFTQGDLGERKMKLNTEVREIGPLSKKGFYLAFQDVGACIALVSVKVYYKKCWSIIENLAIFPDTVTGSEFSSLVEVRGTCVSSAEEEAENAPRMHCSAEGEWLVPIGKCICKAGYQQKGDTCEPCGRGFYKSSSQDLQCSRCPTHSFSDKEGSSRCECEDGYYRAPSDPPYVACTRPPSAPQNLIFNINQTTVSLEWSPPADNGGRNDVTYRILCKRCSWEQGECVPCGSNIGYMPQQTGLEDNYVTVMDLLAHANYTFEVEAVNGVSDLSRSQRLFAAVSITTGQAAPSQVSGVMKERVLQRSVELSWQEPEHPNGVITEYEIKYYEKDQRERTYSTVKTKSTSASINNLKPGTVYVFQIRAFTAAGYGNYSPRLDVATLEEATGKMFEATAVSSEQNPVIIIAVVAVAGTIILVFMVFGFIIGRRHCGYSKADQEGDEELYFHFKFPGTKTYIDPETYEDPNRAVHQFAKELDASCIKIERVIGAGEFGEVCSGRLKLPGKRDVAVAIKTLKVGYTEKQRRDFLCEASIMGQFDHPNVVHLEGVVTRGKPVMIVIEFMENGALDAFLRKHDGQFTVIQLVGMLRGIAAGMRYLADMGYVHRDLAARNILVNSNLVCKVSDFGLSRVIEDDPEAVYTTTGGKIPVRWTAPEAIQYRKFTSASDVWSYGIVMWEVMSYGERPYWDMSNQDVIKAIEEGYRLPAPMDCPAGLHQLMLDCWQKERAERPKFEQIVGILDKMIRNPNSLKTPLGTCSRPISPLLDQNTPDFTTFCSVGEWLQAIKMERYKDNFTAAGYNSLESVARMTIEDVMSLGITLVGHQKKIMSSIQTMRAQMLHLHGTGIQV
Experiment [6] has the same target. To be noted: at 10 µM.
The target in experiment [7] is T2, Ephrin type-A receptor 8 (Homo sapiens) (UniProt P29322).
T2 sequence (whole entry): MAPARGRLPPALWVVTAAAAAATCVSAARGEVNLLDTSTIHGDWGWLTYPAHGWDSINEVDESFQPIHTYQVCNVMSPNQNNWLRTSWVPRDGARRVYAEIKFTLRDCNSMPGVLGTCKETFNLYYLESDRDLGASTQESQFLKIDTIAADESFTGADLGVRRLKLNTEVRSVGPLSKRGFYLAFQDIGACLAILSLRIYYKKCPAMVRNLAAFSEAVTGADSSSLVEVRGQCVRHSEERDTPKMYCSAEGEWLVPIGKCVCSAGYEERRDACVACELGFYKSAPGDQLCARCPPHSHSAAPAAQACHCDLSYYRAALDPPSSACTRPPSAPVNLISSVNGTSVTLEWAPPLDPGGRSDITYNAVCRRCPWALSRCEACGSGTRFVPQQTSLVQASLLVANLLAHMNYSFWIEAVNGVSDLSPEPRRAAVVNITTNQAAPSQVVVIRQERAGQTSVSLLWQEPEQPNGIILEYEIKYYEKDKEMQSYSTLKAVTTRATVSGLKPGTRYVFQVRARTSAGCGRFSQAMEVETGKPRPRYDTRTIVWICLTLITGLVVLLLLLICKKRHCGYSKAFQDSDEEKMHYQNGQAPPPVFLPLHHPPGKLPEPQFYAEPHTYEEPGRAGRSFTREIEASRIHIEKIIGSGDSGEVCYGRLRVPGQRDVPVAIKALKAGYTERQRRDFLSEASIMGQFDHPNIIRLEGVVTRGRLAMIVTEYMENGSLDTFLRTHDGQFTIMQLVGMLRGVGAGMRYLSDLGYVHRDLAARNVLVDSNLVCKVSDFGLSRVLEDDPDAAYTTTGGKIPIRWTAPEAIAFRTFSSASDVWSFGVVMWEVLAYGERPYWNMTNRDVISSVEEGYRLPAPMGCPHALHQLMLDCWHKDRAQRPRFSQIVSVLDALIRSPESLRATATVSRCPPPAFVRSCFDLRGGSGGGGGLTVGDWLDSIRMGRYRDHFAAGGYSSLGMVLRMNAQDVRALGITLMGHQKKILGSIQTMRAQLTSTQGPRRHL
Conditions: at 1 µM.

In experiment [8] the target is T2, Ephrin type-A receptor 8 (Homo sapiens). To be noted: at 10 µM.
Experiment [9] deals with T3, Ephrin type-B receptor 1 (Homo sapiens) (UniProt P54762).
T3 sequence (whole entry): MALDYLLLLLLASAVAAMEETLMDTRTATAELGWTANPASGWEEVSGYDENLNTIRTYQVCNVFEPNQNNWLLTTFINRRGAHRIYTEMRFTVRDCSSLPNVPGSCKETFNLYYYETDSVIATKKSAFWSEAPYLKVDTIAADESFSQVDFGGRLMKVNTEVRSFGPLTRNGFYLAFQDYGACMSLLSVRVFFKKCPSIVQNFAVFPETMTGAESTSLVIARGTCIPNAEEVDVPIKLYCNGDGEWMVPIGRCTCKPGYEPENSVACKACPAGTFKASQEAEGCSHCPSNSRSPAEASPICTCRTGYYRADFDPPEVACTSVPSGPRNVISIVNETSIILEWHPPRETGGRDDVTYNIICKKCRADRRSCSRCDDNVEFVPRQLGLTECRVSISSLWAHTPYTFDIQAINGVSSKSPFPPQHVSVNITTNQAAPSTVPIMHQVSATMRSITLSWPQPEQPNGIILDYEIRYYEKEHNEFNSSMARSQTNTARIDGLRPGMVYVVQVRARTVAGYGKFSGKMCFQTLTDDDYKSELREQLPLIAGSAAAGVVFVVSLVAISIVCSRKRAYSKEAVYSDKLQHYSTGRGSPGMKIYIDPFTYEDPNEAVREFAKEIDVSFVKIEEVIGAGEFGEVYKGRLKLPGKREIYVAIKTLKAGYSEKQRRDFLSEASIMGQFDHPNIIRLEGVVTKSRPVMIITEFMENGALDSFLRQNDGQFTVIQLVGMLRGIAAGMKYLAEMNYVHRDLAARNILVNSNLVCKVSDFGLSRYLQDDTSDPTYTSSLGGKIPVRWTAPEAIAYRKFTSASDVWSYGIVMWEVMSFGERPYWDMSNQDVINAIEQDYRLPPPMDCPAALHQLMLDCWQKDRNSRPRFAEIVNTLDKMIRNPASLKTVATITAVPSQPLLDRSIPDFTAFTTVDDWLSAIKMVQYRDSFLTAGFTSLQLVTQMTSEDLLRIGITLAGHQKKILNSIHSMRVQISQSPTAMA
To be noted: at 1 µM.

Experiment [10] concerns the target T3, Ephrin type-B receptor 1 (Homo sapiens). To be noted: at 10 µM.
The target of experiment [11] is T4, Ephrin type-B receptor 3 (Homo sapiens) (UniProt P54753).
T4 sequence (whole entry): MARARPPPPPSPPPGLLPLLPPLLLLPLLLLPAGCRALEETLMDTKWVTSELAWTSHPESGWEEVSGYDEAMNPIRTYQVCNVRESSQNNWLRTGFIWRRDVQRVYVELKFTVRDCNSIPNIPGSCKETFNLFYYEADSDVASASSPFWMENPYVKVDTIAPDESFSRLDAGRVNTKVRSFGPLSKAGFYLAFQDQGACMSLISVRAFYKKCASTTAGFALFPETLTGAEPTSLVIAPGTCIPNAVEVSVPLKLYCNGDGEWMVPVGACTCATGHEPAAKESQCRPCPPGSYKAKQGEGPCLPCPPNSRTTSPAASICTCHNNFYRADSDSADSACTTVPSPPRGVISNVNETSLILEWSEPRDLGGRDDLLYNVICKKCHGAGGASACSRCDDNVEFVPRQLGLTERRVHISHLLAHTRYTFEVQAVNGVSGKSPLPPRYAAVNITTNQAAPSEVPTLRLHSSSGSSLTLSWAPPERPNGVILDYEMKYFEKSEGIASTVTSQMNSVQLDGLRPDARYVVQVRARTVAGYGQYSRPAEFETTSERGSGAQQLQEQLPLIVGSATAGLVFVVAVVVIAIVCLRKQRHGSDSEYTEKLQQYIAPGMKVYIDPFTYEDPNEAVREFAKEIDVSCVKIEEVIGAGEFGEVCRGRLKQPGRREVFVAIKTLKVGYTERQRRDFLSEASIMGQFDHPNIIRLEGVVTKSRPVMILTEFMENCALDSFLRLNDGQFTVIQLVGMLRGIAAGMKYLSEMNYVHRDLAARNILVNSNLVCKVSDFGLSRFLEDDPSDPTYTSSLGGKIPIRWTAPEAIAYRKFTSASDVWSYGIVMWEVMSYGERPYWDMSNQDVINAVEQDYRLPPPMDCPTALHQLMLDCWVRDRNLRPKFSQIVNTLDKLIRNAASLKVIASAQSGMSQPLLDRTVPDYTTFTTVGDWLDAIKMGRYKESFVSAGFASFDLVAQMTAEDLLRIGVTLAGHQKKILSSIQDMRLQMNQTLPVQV
To be noted: at 1 µM.

In experiment [12] the target is T4, Ephrin type-B receptor 3 (Homo sapiens). Conditions: at 10 µM.
The target in experiment [13] is T5, Ephrin type-B receptor 4 (Homo sapiens) (UniProt P54760).
T5 sequence (whole entry): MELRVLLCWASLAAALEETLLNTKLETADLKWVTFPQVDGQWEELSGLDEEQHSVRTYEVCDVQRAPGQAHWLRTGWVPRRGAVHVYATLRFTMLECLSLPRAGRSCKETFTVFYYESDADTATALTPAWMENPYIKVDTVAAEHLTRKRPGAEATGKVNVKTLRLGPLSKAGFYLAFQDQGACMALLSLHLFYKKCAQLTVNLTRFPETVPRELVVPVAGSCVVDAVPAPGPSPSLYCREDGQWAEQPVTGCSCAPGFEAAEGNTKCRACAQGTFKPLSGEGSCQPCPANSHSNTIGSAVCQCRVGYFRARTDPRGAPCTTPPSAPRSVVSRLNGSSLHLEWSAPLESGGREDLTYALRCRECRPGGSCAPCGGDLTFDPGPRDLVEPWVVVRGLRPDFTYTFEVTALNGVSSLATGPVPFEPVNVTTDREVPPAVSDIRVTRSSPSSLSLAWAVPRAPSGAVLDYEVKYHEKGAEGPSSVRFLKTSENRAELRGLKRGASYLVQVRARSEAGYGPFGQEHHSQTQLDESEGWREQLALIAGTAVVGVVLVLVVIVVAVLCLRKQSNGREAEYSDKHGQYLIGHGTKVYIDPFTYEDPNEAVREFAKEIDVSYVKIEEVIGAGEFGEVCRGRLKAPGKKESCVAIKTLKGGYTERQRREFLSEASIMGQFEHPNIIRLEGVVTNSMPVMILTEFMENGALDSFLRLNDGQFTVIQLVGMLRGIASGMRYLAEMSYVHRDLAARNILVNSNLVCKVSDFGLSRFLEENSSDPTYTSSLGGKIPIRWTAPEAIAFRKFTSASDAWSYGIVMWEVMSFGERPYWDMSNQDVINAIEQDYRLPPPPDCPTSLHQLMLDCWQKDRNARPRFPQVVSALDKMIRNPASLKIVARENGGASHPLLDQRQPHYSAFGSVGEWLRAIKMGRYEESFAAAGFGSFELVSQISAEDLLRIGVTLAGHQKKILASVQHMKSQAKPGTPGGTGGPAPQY
To be noted: at 1 µM.

In experiment [14] the target is T5, Ephrin type-B receptor 4 (Homo sapiens). Conditions: at 10 µM.
Experiment [15] has as its target Receptor tyrosine-protein kinase erbB-4 (Homo sapiens) (UniProt Q15303). To be noted: at 1 µM.
Experiment [16] has the same target. To be noted: at 10 µM.

Chain of Receptor tyrosine-protein kinase erbB-4 (Homo sapiens) (Q15303 whole entry): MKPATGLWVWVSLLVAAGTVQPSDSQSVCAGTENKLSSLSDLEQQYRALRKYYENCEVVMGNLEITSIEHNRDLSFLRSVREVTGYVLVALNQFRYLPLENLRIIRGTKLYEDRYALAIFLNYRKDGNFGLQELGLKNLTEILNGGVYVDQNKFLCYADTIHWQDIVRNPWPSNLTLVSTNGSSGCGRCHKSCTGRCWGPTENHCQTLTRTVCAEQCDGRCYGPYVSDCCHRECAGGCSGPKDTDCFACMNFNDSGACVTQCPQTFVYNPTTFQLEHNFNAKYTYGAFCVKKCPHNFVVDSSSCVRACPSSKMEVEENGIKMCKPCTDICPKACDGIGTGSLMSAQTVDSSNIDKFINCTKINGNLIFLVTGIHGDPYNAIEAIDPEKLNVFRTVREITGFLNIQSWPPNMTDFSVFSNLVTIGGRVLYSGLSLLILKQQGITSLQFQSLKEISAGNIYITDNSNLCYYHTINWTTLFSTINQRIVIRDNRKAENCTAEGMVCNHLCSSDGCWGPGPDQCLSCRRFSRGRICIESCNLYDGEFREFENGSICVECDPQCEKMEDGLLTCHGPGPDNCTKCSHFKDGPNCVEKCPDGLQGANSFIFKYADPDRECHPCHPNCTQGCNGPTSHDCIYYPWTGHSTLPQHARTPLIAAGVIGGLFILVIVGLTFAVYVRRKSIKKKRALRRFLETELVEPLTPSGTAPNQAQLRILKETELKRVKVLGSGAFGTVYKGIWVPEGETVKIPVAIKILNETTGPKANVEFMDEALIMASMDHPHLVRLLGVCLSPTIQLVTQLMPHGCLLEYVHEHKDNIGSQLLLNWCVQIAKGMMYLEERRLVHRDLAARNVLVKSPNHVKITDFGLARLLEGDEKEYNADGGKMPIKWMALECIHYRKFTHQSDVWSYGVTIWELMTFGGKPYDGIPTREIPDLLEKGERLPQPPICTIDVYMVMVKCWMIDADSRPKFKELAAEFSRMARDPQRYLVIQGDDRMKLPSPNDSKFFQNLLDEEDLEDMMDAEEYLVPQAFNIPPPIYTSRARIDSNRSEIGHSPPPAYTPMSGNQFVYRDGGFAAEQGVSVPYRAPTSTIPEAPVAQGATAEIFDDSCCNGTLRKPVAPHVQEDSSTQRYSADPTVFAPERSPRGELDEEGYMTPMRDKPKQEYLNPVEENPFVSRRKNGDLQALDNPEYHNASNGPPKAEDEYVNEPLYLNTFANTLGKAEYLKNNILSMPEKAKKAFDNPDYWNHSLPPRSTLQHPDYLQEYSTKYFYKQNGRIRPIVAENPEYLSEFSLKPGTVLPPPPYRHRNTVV
Chain of Ephrin type-A receptor 5 (Homo sapiens) (P54756 whole entry): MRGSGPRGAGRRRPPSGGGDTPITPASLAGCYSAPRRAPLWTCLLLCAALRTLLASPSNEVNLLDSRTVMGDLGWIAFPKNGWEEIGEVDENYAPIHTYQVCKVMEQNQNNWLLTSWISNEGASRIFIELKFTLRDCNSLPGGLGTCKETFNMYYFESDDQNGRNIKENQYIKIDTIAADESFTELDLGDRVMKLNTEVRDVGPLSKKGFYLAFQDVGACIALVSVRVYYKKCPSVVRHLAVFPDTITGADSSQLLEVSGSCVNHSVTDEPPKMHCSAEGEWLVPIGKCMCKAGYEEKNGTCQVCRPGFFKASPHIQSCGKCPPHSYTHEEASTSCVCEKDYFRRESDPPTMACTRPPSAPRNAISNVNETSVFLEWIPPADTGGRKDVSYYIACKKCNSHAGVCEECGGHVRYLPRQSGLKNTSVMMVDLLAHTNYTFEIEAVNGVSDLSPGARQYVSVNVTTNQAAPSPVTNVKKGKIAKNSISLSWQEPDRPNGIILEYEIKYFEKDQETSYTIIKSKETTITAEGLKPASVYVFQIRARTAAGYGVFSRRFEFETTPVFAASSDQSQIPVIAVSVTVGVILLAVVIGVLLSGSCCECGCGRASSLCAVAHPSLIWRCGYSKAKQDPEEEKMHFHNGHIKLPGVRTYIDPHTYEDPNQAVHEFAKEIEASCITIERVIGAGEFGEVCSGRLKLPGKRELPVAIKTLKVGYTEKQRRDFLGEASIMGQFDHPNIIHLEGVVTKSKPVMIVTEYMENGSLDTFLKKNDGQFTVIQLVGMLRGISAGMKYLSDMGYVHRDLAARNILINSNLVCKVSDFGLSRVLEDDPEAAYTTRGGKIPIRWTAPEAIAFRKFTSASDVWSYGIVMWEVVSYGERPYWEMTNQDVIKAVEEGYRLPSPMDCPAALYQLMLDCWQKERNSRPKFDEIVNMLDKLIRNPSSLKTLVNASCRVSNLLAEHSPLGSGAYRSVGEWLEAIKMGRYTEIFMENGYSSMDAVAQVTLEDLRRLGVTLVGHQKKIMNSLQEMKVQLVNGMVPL

For `c1ccc(-c2n[nH]cc2-c2ccnc3ccccc23)nc1`, the residual activity in [1] was determined as 78%; in experiment [2], 103%; in experiment [3] it was 109%; in [4], 103%; in experiment [5] it was 94%; in experiment [6] it was 91%. For the same compound, the residual activity was 95% in experiment [7]; 97% in experiment [8]; 104% in [9]; 105% in experiment [10]; 102% (inactive) in experiment [11]; 137% in experiment [12]. Moreover, the residual activity was 109% in experiment [13], 105% in experiment [14], 98% in [15] and 98% in experiment [16].

In general, residual activity refers to the signal under treatment as a percentage of the control signal.

For the origin of these results see ChEMBL document CHEMBL2218924, “A broad activity screen in support of a chemogenomic map for kinase signalling research and drug discovery” (Biochem J, 2013).
